Hits are enriched below; roughly 3.1% of the tested compounds scored in any of these assays.
BRCA1 expr act: BRCA1 expression activation; 380,000 tested, 1.1% active; MCF7-BRCA1-FFLuc reporter, luminescence, 48 h; response scale: scaled: vehicle 0%, 10 µM genistein 100%; Potency, µM (doses to about 46.1 µM), for inactives: top-dose activation, actives largely listed as activators; also: potency is read from the fitted curve at half-maximal effect; nearly all actives have a fitted effect of over 80% in size
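Luminescence from a BRCA1-driven firefly luciferase in MCF7 cells was the read-out, taken 15 min after substrate addition following 48 h compound exposure at 37 °C. Data were normalized to a 10 microM genistein control and DMSO vehicle.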
Nrf2 ARE act: activators of Nrf2 (ARE) signaling; 410,000 tested, 0.31% active; Potency, µM (doses to about 46.1 µM), for inactives: at the highest dose activation, actives largely listed as activators; AID 624171; AREc32 ARE-luciferase reporter (MCF7-derived line), luminescence, 24 h; also: potency is read from the fitted curve at half-maximal effect; % of control where 0% means no effect; nearly all actives have a fitted effect of over 65% in size
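ARE activation measured as luciferase luminescence (Steady-Glo, 30 min RT) in AREc32_Fluc cells after 24 hr compound exposure at 37 deg C, 5% CO2; cells seeded overnight at 1000/well in OPTI-MEM, 5% FBS.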
IL-2 act: IL-2 activation. IL-2 activation reporter assay, cell-based qHTS; stimulated with anti-CD3/CD4/CD28 beads; in transgenic mouse T cells. AID 652025. 360,000 tested, 0.065% active. activation, % (series mostly up to about 46 µM); in the data active = activation above about 50%; inconclusive = mostly about 30% to 49%; also: 0% is about no effect
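Screening format: compound pinned onto unstimulated transgenic mouse T cells, 60 min incubation, then anti-CD3/anti-CD4/anti-CD28 bead stimulation for 18 hours at 37 degrees C, followed by EGFP and DsRed detection.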
ELG1 DNA repair: blocks ELG1-dependent DNA repair in HEK293T cells. Potency, µM (doses to about 46.1 µM), for the others: at the highest dose activity change, negative = inhibition, actives largely listed as inhibitors. HEK293T ELG1-luciferase reporter, luminescence, 16 h; DNA damage induced by 5-fluorouridine. 330,000 tested, 2.3% active; also: potency is read from the fitted curve at half-maximal effect; % is scaled to controls: 0 for no effect and ±100 for the full control effect; nearly all actives have a fitted effect of over 55% in size
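In this reporter screen, reduction of luminescence relative to DMSO vehicle indicated activity. Compounds and 5-fluorouridine were added together to 2,000 cells per well, incubated for 16 hr at 37 °C, then developed with ONE-Glo.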
Active calls of the source: *; ? = inconclusive; . = not tested or not shown; [ ] = remark or other dose. Unless noted, calls follow the shape of the dose curve; as a rule, active = well fitted curve in the direction sought with a large enough effect; inconclusive = small, poorly fitted or top-dose-only effect, or another doubt; inactive = no such curve, though single readings can be large; an effect the other way counts as inactive or inconclusive.

SMILES | BRCA1 expr act | Nrf2 ARE act | IL-2 act | ELG1 DNA repair
Cc1cccc(N2CCN(S(=O)(=O)c3cc(-c4cc(C)no4)ccc3C)CC2C)c1 (configuration not stated) | 0% | 0% | -2 | ?
Oc1c(C=Nc2ccccc2)sc(=S)n1Cc1ccccc1 | 0% | 7% | 71* | 0%
COCC(C)N1C(=O)Cc2c1nc(N)c1c(N)nc(N3CCN(c4ccccc4F)CC3)c(C#N)c21 (configuration not stated) | -56% | 0% | -1 | 21µM*
COc1ccc(-n2nc(C(=O)NCC(=O)N3CCN(c4ccccc4OC)CC3)c3ccccc3c2=O)cc1OC | 26% | 2% | 0 | 16µM*
CC1CCCN(C(=O)Cn2ncc3c([nH]c4ccccc43)c2=O)C1 (configuration not stated) | . | -1% | . | .
Cc1cccnc1CN1CCN(C(=O)c2cc(COc3ccc4ncccc4c3)on2)CC1 | -55% | 3% | -5 | ?
CCn1c(SCc2nc3scc(-c4ccccc4)c3c(=O)[nH]2)nnc1-c1cccs1 | -67% | 5% | 0 | ?
CCn1c(CSCc2ccc(C)cc2)nnc1SCC(=O)N1CCN(c2ccccc2)CC1 | -41% | 3% | -1 | 18µM*
O=C(Cn1cc(SCc2ccc(F)cc2)c2ccccc21)N1CCCCC1 | . | 7% | . | .
Cc1ccc(C(=O)NCCN2CCC(n3c(=O)[nH]c4ccccc43)CC2)cc1C | -3% | 1% | 0 | .
CCCCOC(=O)c1c(C)oc2c1cc(NS(=O)(=O)c1cc(OC)ccc1OC)c1ccccc12 | . | 6% | . | .
Cc1cccc(-c2n[nH]c(=S)n2/N=C/C=C/c2ccco2)c1 | -21% | 2.5µM* | 0 | 1%
N/C(=N\OC(=O)/C=C/c1ccccc1Cl)c1cccnc1 | 4µM* | 16µM* | -2 | ?
N#Cc1c([N+](=O)[O-])cc([N+](=O)[O-])cc1S(=O)(=O)Cc1ccccc1 | -96% | ? | 0 | 16µM*
CCOC(=O)c1cnc2ccc(OCC)cc2c1N1CCN(c2ccccc2OC)CC1 | -80% | 2% | -3 | 15µM*
Brc1ccc2nc(-c3ccco3)c(Cc3ccsc3)n2c1 | 2% | ? | -1 | .
Cc1c(Cl)cccc1NC(=O)N1CCOc2ccccc21 | . | -1% | . | .
O=C(NCCc1ccccc1)c1cccc(NC(=O)C2CCCC2)c1 | 10µM* | 4% | 0 | .
O=C(Nc1nccs1)c1ccc(S(=O)(=O)NCc2cccs2)cc1 | 1% | 3% | 1 | 18µM*
Nc1ccc(C(Cc2ccnc3ccccc23)Cc2ccnc3ccccc23)cc1 | -33% | . | . | .
COc1ccc(-c2nc(-c3cccs3)no2)cc1 | 36% | 2% | -1 | ?
CC1(C)CC(=O)c2cc(-c3nc(-c4ccc(Br)cc4)cs3)c(=O)n(-c3ccccc3)c2C1 | -13% | -1% | . | .
Cc1cccc(-c2cc3nc4c(c(N5CCCC(O)C5)n3n2)CCC4)c1 (configuration not stated) | -59% | 6% | -3 | 16µM*
CCOC(=O)Cc1ccc(NC(=O)N2CC(CC)Oc3ccccc32)cc1 (configuration not stated) | . | 1% | . | .
CN1/C(=C\C(=O)c2cccnc2)C(C)(C)c2ccccc21 | ? | 4% | 2 | 0%
SMILES | BRCA1 expr act | Nrf2 ARE act | IL-2 act | ELG1 DNA repair
COC(=O)c1c(C)[nH]c(C(=O)OCC(=O)c2c(N)n(CC(C)C)c(=O)n(C)c2=O)c1C | -47% | 5% | -1 | 16µM*
COc1ccc([C@H]2CC(=O)C=C(c3cccc4c3Oc3ccccc3S4)C2)cc1OC | -47% | 4% | -1 | 18µM*
Cc1cccc(OCC(=O)Nc2ccc(O)c(-c3nc4ccccc4o3)c2)c1 | 3% | . | . | .
CCCCc1ccc(Nc2ncnc3nc[nH]c23)cc1 | 4.5µM* | -1% | -2 | ?
CC1CCCN(c2ccc(C(=O)NCc3ccccc3)cn2)C1 (configuration not stated) | 6.3µM* | 5% | 1 | ?
Cc1ccc(C)c2[nH]c(=O)c(CN(Cc3cccs3)C(=S)NCc3ccco3)cc12 | -14% | 0%[9.22 µM] | 0 | 16µM*
CCOc1ccccc1NC(=O)N1CCN(S(=O)(=O)c2ccc3c(ccn3C)c2)CC1 | -8% | 0% | . | .
C=C[C@H]1CN2CCC1C[C@@H]2C(O)c1ccnc2ccc(OC)cc12 (some centres not stated) | -16% | . | . | .
COc1ccc(/C=C/C(=O)Nc2ccccc2)cc1OC | 11µM* | 3% | -5 | ?
COc1ccc(C2OC(=O)CC2C(=O)NCc2ccc(Cl)cc2)cc1OC (configuration not stated) | 8.9µM* | 0% | -1 | ?
CC(=O)Nc1cccc(OCc2ccc([N+](=O)[O-])cc2)c1 | 11µM* | 5% | -1 | .
CCOC(=O)C1(C#N)Cc2ccccc2C1 | -2% | -1% | 0 | .
O=C(Nc1cccnc1)Nc1cc(Cl)cc(Cl)c1 | -41% | 0% | -7 | -10%
COc1ccc(C2OC(=O)CC2C(=O)NCc2ccc(F)cc2)cc1OC (configuration not stated) | -13% | 0% | -2 | 11%
CCOC(=O)c1c(NC(=O)C(C)Sc2cn(CCNC(=O)c3ccccc3OC)c3ccccc23)sc2c1CCC2 (configuration not stated) | -20% | 1% | . | .
CCCC(=O)Nc1nc(C)c(-c2csc(Nc3cc(OC)ccc3OC)n2)s1 | -57% | 1% | -4 | 5.2µM*
Cc1ccc(-c2nc(Nc3ccc(O)cc3)c3ccccc3n2)cc1 | -90% | 16% | 0 | ?
Cc1cc(-c2ccc(S(=O)(=O)NCc3ccccc3Cl)s2)on1 | . | 2% | . | .
CCOc1ccc(NC(=O)Cn2c(=O)n(CC(=O)NCc3ccccc3Cl)c(=O)c3sccc32)cc1 | . | 0% | . | .
CCCn1c(SC(C(=O)Nc2cc(C)ccc2OC)c2ccccc2)nc2ccccc2c1=O (configuration not stated) | -12% | -1%[9.22 µM] | 1 | 18µM*
COc1ccc(Nc2ncc(C(=O)N3CCN(c4ccc(F)cc4)CC3)c3ccccc23)cc1 | -45% | 4% | -3 | 21µM*
COc1ccc(S(=O)(=O)N2CCOC2CNC(=O)C(=O)NCCc2c[nH]c3ccccc23)cc1C (configuration not stated) | -23% | -1% | -5 | 26µM*
Nc1nc(N)nc(COc2ccccc2)n1 | 4.5µM* | 0% | -1 | ?
O=C(Nc1ccc(Oc2ccc3ccccc3c2)cc1)c1ccco1 | -38% | 1% | 0 | ?
COc1ccc(CCNc2ncccc2C#N)cc1OC | 4µM* | 0% | 1 | ?
SMILES | BRCA1 expr act | Nrf2 ARE act | IL-2 act | ELG1 DNA repair
COc1ccc(NC(=O)c2cccs2)c([N+](=O)[O-])c1 | 5.6µM* | 18% | 0 | ?
Cc1nc2ccccc2c2c(N)c3ccccc3n12 | -45% | 4% | -1 | 26µM*
CCOC(=O)c1cnc(-n2nc(C)cc2C)nc1NCCc1ccccc1 | -27% | 2% | 0 | ?
Cn1cccc1-c1nc2ccc(NC(=O)c3ccc([N+](=O)[O-])cc3)cc2[nH]1 | 0% | 0% | -1 | ?
CCCC[n+]1ccn(-c2nc3ccccc3nc2[N-]S(=O)(=O)c2cccs2)c1 | 4% | 0% | 0 | 21µM*
Cc1cc2cc(CN(Cc3cccs3)C(=S)NCc3ccco3)c(=O)[nH]c2cc1C | -32% | 0% | 0 | 21µM*
CCCN(C(=O)c1c(C)oc2ncn(CC(C)C)c(=O)c12)c1ccccc1C | 7% | -1% | . | .
CCOC(=O)c1oc2nc3c(cc2c1N)COC(C)(C)C3 | 7.9µM* | 0% | -2 | ?
CCc1ccc(S(=O)(=O)Nc2ccc3[nH]c(=O)sc3c2)cc1 | . | 5% | . | .
Cc1ccc(NC(=O)c2ccc(OC(=S)N3CCOCC3)cc2)cc1 | 27% | 1% | -1 | ?
